# The list is not random: actives were taken first. Their share in the collection is about 2.4%.
# M1 ag parental = M1 agonist counterscreen hit in parental CHO-K1 cells; Fluo-8 calcium fluorescence; scaled to maximal ATP response, vehicle zero; activation, % at 3 µM; hit rate 0.48% among 360,000; in the data active means activation above about 15%;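 further: untransfected CHO-K1 host cells lacking M1 receptor as counterscreen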
# CHRM1 PAM = potentiates human M1 receptor response to acetylcholine; P11229; CHO-K1 hM1, Fluo-8 calcium fluorescence, ACh EC20; 0% = ACh EC20, 100% = maximal ACh; activation, % at 3 µM; hit rate 0.088% among 360,000; AID 588819; in the data active means activation above about 19%, passing the limit was not always enough
# Target sequence (P11229 whole entry, looked up): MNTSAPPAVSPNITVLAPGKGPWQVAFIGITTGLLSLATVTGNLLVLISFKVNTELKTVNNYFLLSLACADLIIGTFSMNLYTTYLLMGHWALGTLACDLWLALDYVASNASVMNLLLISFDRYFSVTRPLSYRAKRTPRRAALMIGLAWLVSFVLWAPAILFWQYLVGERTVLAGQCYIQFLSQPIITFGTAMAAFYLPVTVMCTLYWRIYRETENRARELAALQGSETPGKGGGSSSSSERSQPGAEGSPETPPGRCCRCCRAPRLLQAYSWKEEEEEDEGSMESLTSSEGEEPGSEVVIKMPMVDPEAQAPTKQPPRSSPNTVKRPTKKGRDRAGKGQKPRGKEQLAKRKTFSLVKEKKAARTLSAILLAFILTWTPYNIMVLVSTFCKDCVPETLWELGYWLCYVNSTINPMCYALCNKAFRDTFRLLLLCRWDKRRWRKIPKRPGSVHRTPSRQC
# M1 PAM parental = nonselective activator or artifact in parental CHO-K1 calcium assay; hit rate 0.02% among 360,000; AID 602247; activation, % at 3 µM; ATP EC20, Fluo-8 calcium fluorescence; 0% at ATP EC20, 100% at ATP max;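 active means activation above the run cutoff, the mean activation of all test compounds plus 3 SD, cut at about 40% in these data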;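 further: peak over basal fluorescence ratio in a 140 s read after ATP addition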
# CHRM1 antagonist = antagonists of human M1 muscarinic receptor. CHO-K1 hM1, Fluo-8 calcium fluorescence, ACh EC80 antagonist. hit rate 1.3% among 360,000. AID 588852. P11229. inhibition, % at 3 µM;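 active means percent inhibition above its own plate's cutoff, namely the mean of that plate's compound wells plus 3 SD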;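 further: peak over basal fluorescence ratio during 140 s after agonist addition; 0% = ACh EC80 plus DMSO and 100% = DMSO alone without agonist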
# CHO-K1 Ca antag = nonselective inhibitor or artifact in parental CHO-K1 cells; inhibition, % at 3 µM; AID 602250; hit rate 0.6% among 360,000; ATP-induced calcium, Fluo-8 fluorescence;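 active means inhibition above a per-plate cutoff, the plate's mean sample inhibition plus 3 SD, cut at about 24% in these data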;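 further: 0% = DMSO plus EC80 ATP and 100% = DMSO alone without ATP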
# M1 ag = agonists of human M1 muscarinic receptor; P11229; CHO-K1 hM1, Fluo-8 calcium fluorescence, agonist mode; 0% DMSO, 100% acetylcholine EC100; activation, % at 3 µM; hit rate 0.33% among 360,000;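 active means activation above the run's mean compound activation plus 3 SD, cut at about 16% in these data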;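 further: peak over basal fluorescence ratio within a 140 s kinetic read after compound addition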
# * = called active by the depositor; · = no result shown.
SMILES,M1 ag parental,CHRM1 PAM,M1 PAM parental,CHRM1 antagonist,CHO-K1 Ca antag,M1 ag
COC(C[C@@H]1O[C@H]1C(=O)COCc1ccccc1)OC,0.6,29.9*,7.8,-21.5,-13.4,3.1
COc1cc(/C=N/NS(=O)(=O)c2ccccc2)c(OC)c(OC)c1,16.3*,7.4,11.2,-13.1,-3.6,-3.8
O=C(Nc1cccc(Br)c1)c1ccc(Cl)c(S(=O)(=O)N2CCOCC2)c1,13.7,-27.7,-12.8,42.8*,5.0,1.3
CCCS(=O)(=O)N1CCN(Cc2ccccc2C(F)(F)F)CC1,-0.5,7.5,-2.2,2.0,-3.7,-3.6
CCC(C(=O)NC1CCCCC1)n1c(SCc2cccc(C)c2)nc2ccncc21 (stereo unspecified),2.0,-28.9,7.3,28.1,-9.4,-11.3
Cc1ccc(N/N=C(\C#N)C(N)=S)c(C)c1,8.6,-6.8,-11.5,10.5,10.0,5.6
CC(=O)Nc1ccc(Br)c2ccccc12,0.1,1.6,9.8,1.9,-1.5,-4.0
CCCn1cc(CN2CCCC(C(=O)c3ccc4c(c3)OCO4)C2)c(C)n1 (stereo unspecified),3.9,-23.7,7.8,64.6*,-9.4,-4.9
CN(Cc1cn(C)nc1-c1ccc(Oc2ccccc2)cc1)Cc1cnc2ccccn12,8.7,-13.4,3.1,23.8*,20.1,-1.6
O=C(O)CCN1C(=O)/C(=C\c2ccc(OCc3ccccc3)c(OCc3ccccc3)c2)SC1=S,1.1,-0.1,-1.7,1.4,1.4,-1.2
COc1ccc(NC(=O)c2c(F)c(F)c(F)c(F)c2F)cc1Cl,1.9,-8.0,-5.6,5.7,31.9*,-3.3
Nc1nc(CCl)nc(Nc2cccc3ccccc23)n1,-0.2,11.8,1.6,-11.6,0.1,-1.2
Cc1ccc(CNC(=O)CO/N=C/c2ccc(C(C)(C)C)cc2)cc1,0.5,15.0,38.6,-4.0,-13.0,5.4
CCN(CC)CCNC(=O)/C(=C\c1cccn1C)NC(=O)c1cccs1,0.7,0.5,20.4,4.0,-9.7,-6.5
CS(=O)(=O)N1CCN(C(=O)Nc2ccccc2)CC1,-0.1,-5.2,-4.2,-1.7,1.4,-6.5
Cn1c(=O)c2c(nc(NCc3ccco3)n2Cc2ccc(Cl)cc2Cl)n(C)c1=O,1.5,12.3,27.3,-10.3,-6.6,-6.9
C=CS(=O)(=O)c1ccc(Oc2ccc(S(=O)(=O)C=C)cc2)cc1,15.2*,4.5,9.4,-2.3,-4.0,-5.4
O=C(Nc1ccn(Cc2ccccc2)n1)c1cccc(Cn2cc([N+](=O)[O-])cn2)c1,1.5,3.1,-9.8,-2.7,3.4,-7.5
CS(=O)(=O)N1CCCC(C(=O)Nc2cccc(F)c2)C1 (stereo unspecified),0.3,32.0*,17.1,-35.0,-9.8,2.2
N#C/C(=C\c1c[nH]c2ccccc12)C(N)=O,0.8,5.3,-9.7,-3.8,-2.0,2.0
CCOC(=O)c1[nH]c2ccc(Br)cc2c1NC(=O)CCN1CCCC(C)(C)C1,0.3,-20.1,-7.3,90.2*,7.3,-8.4
C[N+]1(C)CCC(=C(c2ccccc2)c2ccccc2)CC1,0.8,-24.9,15.4,97.7*,-5.6,-6.7
COC(=O)c1ccc(OC)c(CSc2nnc(COc3ccccc3)o2)c1,0.9,-4.3,19.0,-0.6,-11.6,-6.8
C=CCn1c(SC)nnc1-c1ccc2ncccc2c1,16.9*,7.0,14.5,-6.7,1.8,2.2
COc1ccc(N(C(=O)CNC(=O)c2ccco2)C(C(=O)NC2CCCCC2)c2cccnc2)cc1 (stereo unspecified),3.1,1.4,9.2,12.6,-11.4,-2.2
SMILES,M1 ag parental,CHRM1 PAM,M1 PAM parental,CHRM1 antagonist,CHO-K1 Ca antag,M1 ag
CCN(CC)CCCn1c2c(c(SCC(=O)Nc3cccc(C(C)=O)c3)nc1=O)CCC2,0.0,-4.4,-12.3,-2.6,5.9,-5.3
N/C(=N/OC(=O)c1ccc(Cl)cc1)c1ncc([N+](=O)[O-])s1,-0.3,20.2,-24.9,-27.2,29.2*,1.6
Cn1c(CCN2CCCCC2)nc2cc(NC(=O)COc3ccc(Cl)cc3)ccc21,0.3,-12.4,16.7,10.5,-6.0,-5.2
Cn1cccc1C1Nc2ccccc2NC2=C1C(=O)CC(C)(C)C2 (stereo unspecified),3.4,-5.8,1.1,41.7*,20.8,0.7
Cc1nc(-c2ccc(O)c(O)c2)cs1,-0.1,5.2,-8.6,1.3,26.5*,-3.4
Cc1c(/C=C/C(=O)c2ccccc2)cnn1C,16.3*,-0.1,8.1,1.3,-1.3,-1.4
CC(=O)NC(=S)Nc1ccc(NC(=S)NC(=O)/C=C/c2ccco2)cc1,11.5,15.5,37.7,-6.8,-11.2,25.1*
COc1ccccc1/C=C/C=N/n1c(-c2ccccc2)n[nH]c1=S,1.2,5.6,21.3,-8.6,-17.8,-2.0
CCc1nnc(NS(=O)(=O)c2ccc(Nc3ccc4nonc4c3[N+](=O)[O-])cc2)s1,-0.8,-8.7,-16.9,5.9,29.4*,-5.0
Cn1cc(CNCc2cnc3ccccn23)c(-c2ccc(Oc3ccccc3)cc2)n1,6.7,-15.0,6.3,7.3,13.6,-9.4
CCOCCCn1c(=N)c(S(=O)(=O)c2ccccc2)cc2c(=O)n3cc(C)ccc3nc21,0.3,18.5,5.7,-21.9,5.5,-6.0
CCCc1cc(-c2n[nH]c(=S)n2C(C)c2ccccc2)cs1 (stereo unspecified),4.4,-3.6,7.7,5.7,-6.1,-8.9
COc1ccccc1CNC(=O)C(=O)NCC1OCCN1S(=O)(=O)c1cccs1 (stereo unspecified),0.8,11.8,11.6,-19.3,-13.6,-4.4
COc1cccc(-c2nnc(SCC(=O)Nc3cc(C)on3)n2C)c1,0.5,0.7,18.9,3.5,-4.8,-5.6
COc1cccc(C=NNC(=O)C2CC2)c1,-0.3,0.0,-0.2,-0.2,-2.2,-2.2
CCOC(=O)c1cc(C)n(CCCN2CCOCC2)c1C,0.5,-19.0,-4.6,34.8*,-10.9,-7.3
N#CC1=C(SCC(=O)c2ccccc2)NC2=C(C(=O)CCC2)C1c1ccco1 (stereo unspecified),1.3,-11.9,-5.9,-4.5,31.1*,-4.7
COc1cc(S(=O)(=O)N2CCN(C(=O)c3ccco3)CC2)c(OC)cc1C,1.0,7.0,17.0,78.0*,-7.2,-0.2
COc1ccc(C(=O)Nc2nnc(CCc3ccccc3)s2)c(OC)c1,0.2,-3.7,-20.8,13.4,34.9*,-4.1
O=C(NCc1cccs1)c1nc(-c2cccs2)no1,0.2,2.1,-4.8,-1.1,10.4,-7.1
NC(=O)CC(NC(=O)Cc1ccc(Br)cc1)c1ccc(N2CCc3ccccc3C2)c([N+](=O)[O-])c1 (stereo unspecified),0.1,0.1,-16.5,-0.4,-1.0,-6.8
CC(=O)N1c2ccc(S(=O)(=O)N3CCC(C(=O)Nc4cccc(C(F)(F)F)c4)CC3)cc2CC1C (stereo unspecified),8.5,-2.3,-10.5,14.4,31.9*,0.9
Cc1nc(C(=O)N2CCCC(C(=O)c3cccc(OC(C)C)c3)C2)cs1 (stereo unspecified),3.6,5.8,1.0,-4.2,0.9,-0.4
